# Assay results: PubChem BioAssay (Tox21)
# “And” between values parts separate entries of the source, which are not always exact repeats. Identical values can stand only once. Records with an inconclusive call do not appear. Where a call stands in place of a potency, no number is given. Unmarked numbers belong to inactive results. The source made the active and inactive calls. Calls follow the shape of the dose curve; as a rule, active = well fitted cell-killing curve with a large enough effect in the repeat runs; inconclusive = weak or mixed curves, or effect the other way; inactive = flat fitted curve, though single readings scatter.
# Columns and labels:
# [1] = cAMP Responsive Elements (CRE) small molecule antagonists, cell-based qHTS assay: qHTS cell viability counter screen (AID 2060913); also: nearly all actives have a fitted effect of over 40% in size
# Outline: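 HEK293T CRE-bla, 2,000 cells/well, 18 h preincubation; cpd in DMSO + NKH477 0.25 uM final, 3 h 37 C/5% CO2; LiveBLAzer 2 h RT, then CellTiter-Glo 30 min RT, luminescence.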
# [2] = cAMP Responsive Elements (CRE) small molecule agonists, cell-based qHTS assay: qHTS cell viability counter screen (AID 2060914);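 also: viability read after 3 h of compound exposure; nearly all actives have a fitted effect of over 50% in size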
# Outline: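 HEK 293T CRE-bla; DMEM + 10% dialyzed FBS, 25 mM HEPES; 18 h pre-incubation; compound 3 h, 37 °C/5% CO2; CellTiter-Glo added after reporter read; luminescence after 30 min RT.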
# Potency is read from the fitted curve at half-maximal effect.
Structure (SMILES),Potency [1],Potency [2],"viability change, negative = cytotoxic [1]","activity change, negative = cytotoxicity [2]"
C=C(C#N)C(=O)OCC,inactive,inactive,,
Cc1ccc2c(c1)c1c3n2CCNC3CCC1 (stereo not drawn),inactive,inactive,,
CC1=CC(=C(c2ccc(N)cc2)c2ccc(N)cc2)C=CC1=N,,,-2.05% [at 8.39 µM],-0.199% [at 8.39 µM]
CCCCCCCCCCCCCCC(=O)O,inactive,inactive,,
CCCCC(CC)CN1C(=O)C2C3C=CC(C3)C2C1=O (stereo not drawn),inactive,inactive,,
O[C@@H](CNC[C@H](O)[C@H]1CCc2cc(F)ccc2O1)[C@@H]1CCc2cc(F)ccc2O1,inactive,inactive,,
C/C(=N\[Si](C)(C)C)O[Si](C)(C)C,inactive,inactive,,
COc1cc(C(C)C)c2c(c1)S(=O)(=O)N(COc1cc(=O)n3cccc(OCCN4CCCCC4)c3n1)C2=O,,,-2.74% [at 18.9 µM],4.87% [at 18.9 µM]
CN(C)c1ccc2nc3ccc(=[N+](C)C)cc-3sc2c1,inactive,inactive,,
CCC(C)c1cc([N+](=O)[O-])cc([N+](=O)[O-])c1OC(=O)OC(C)C (stereo not drawn),inactive,inactive,,
NC(N)=NCCC[C@H](N)C(=O)O,,,-0.587% [at 8.39 µM],-0.412% [at 8.39 µM]
C[N+]1(C)[C@@H]2CC(OC(=O)[C@H](CO)c3ccccc3)C[C@H]1[C@@H]1O[C@@H]12 (stereo partly drawn),inactive,inactive,,
Cc1cc(Br)ccc1NC(=O)CCl,inactive,inactive,,
CC(=O)c1ccc(O)c(C(N)=O)c1,inactive,inactive,,
N#CCc1ccc(Cl)cc1Cl,inactive,inactive,,
O=C1CC2CC1C1CCCC21 (stereo not drawn),inactive,inactive,,
CCc1cccc(O)c1,inactive,inactive,,
O=C(Cl)c1cccc([N+](=O)[O-])c1,inactive,inactive,,
CCCCN1CCCC1C(=O)Nc1c(C)cc(C)cc1C (stereo not drawn),inactive,inactive,,
O=C(O)c1cccc(-c2noc(-c3ccccc3F)n2)c1,23.7 µM (active),21.1 µM (active),,
O=C(O)CCC(=O)C(=O)O,inactive,inactive,,
CN(CCOc1ccc(CC2SC(=O)NC2=O)cc1)c1ccccn1 (stereo not drawn),inactive,inactive,,
CC(=O)N[C@@H](Cc1ccc(O)cc1)C(=O)O,inactive,inactive,,
CC(=O)/C=C/C=C1/C2CCC(C2)C1(C)C (stereo not drawn),inactive,inactive,,
CCOCCOCCOCCO,inactive,inactive,,
CCC(C)S (stereo not drawn),,,3.82% [at 3.27 µM],5.15% [at 3.27 µM]

Structure (SMILES),Potency [1],Potency [2],"viability change, negative = cytotoxic [1]","activity change, negative = cytotoxicity [2]"
C=C[Si](C)(C)O[Si](C)(C)C=C,inactive,inactive,,
CCOC(=O)[C@H](CCc1ccccc1)N[C@H]1CS[C@H](c2cccs2)CN(CC(=O)O)C1=O,inactive,inactive,,
CCCCCCCCCCCCCCCCCCN(C)C,inactive,inactive,,
O=C(O)[C@@H](O)[C@H](O)[C@H](O)[C@@H](O)C(=O)O,inactive,inactive,,
O=S(=O)(Cl)c1c(Cl)cccc1Cl,inactive,inactive,,
O=C1Nc2cc(Cl)ccc2Oc2ccccc21,inactive,inactive,,
Cc1ccc(C)c([N+](=O)[O-])c1,inactive,inactive,,
O=C(O)c1cn(-c2ccc(F)cc2)c2cc(N3CCNCC3)c(F)cc2c1=O,inactive,inactive,,
CC(C)(C)C(=O)OCOC(=O)C1N2C(=O)CC2S(=O)(=O)C1(C)C (stereo not drawn),inactive,inactive,,
OCCC1CCCCN1 (stereo not drawn),inactive,inactive,,
O=C(O)CN(CC(=O)O)CC(=O)O,inactive,inactive,,
Cc1ccc(Cl)c(OCC(O)CNC(C)(C)C)c1 (stereo not drawn),inactive,inactive,,
COc1ccc(-c2cc(C(F)F)nn2-c2ccc(S(N)(=O)=O)cc2)cc1F,inactive,inactive,,
Cc1ccc([N+](=O)[O-])cc1S(=O)(=O)O,inactive,inactive,,
CCc1ccc(O)cc1,inactive,inactive,,
CN1C(=O)N(C)C(O)C1O (stereo not drawn),inactive,inactive,,
CC(C)=CC(=O)C=C(C)C,inactive,inactive,,
ON(Cc1ccccc1)Cc1ccccc1,inactive,inactive,,
Nc1ccccc1O,inactive,inactive,,
O=C(O)c1ccc2c(c1)nc(C(=O)NC1CCN(C3CC3)CC1)n2Cc1cc(-c2ccc(Cl)s2)on1,,,-0.942% [at 18.9 µM],-9.02% [at 18.9 µM]
CCN(CC)CCOC(=O)C(Cc1cccc2ccccc12)CC1CCCO1 (stereo not drawn),inactive,inactive,,
CC(=O)Nc1ccccc1O,inactive,inactive,,
Cc1ccc(C=O)cc1,inactive,inactive,,
CC(O)CC(C)(C)O (stereo not drawn),inactive,inactive,,
CN1CCC(N(Cc2cccs2)c2ccccc2)CC1,inactive,inactive,,
O=C(OC(=O)c1ccccc1)c1ccccc1,inactive,inactive,,

Structure (SMILES),Potency [1],Potency [2],"viability change, negative = cytotoxic [1]","activity change, negative = cytotoxicity [2]"
OC[C@@H](O)[C@@H](O)[C@H](O)[C@H](O)CO,inactive,inactive,,
NS(=O)(=O)c1cc(C(=O)O)c(NCc2ccco2)cc1Cl,inactive,inactive,,
C/C=C/C(=O)N(CC)c1ccccc1C,inactive,inactive,,
CSc1ccc2c(c1)C(N1CCN(C)CC1)Cc1ccccc1S2 (stereo not drawn),inactive,inactive,,
CCCCNCC,inactive,inactive,,
CC1(C)S[C@@H]2[C@H](NC(=O)[C@H](N)c3ccccc3)C(=O)N2[C@H]1C(=O)O,inactive,inactive,,
OCCCCl,inactive,inactive,,
COCC(=O)O,inactive,inactive,,
N=C1N=C(N)c2ccccc21,inactive,inactive,,
O=C(/C=C/c1ccccc1)NCCO,inactive,inactive,,
C=CC/C=C/C,inactive,inactive,,
NC(=S)Nc1cccc2ccccc12,,,19.4% [at 8.39 µM],-4.32% [at 8.39 µM]
C=Cc1c(C)c2cc3[nH]c(cc4nc(cc5nc(cc1[nH]2)C(C)=C5CCC(=O)O)C(CCC(=O)O)=C4C)c(C)c3C=C,inactive,inactive,,
O=C(Cn1ccnc1[N+](=O)[O-])NCc1ccccc1,inactive,inactive,,
COS(=O)(=O)O,inactive,inactive,,
CCCCCCCC/C=C\CCCCCCCC(=O)OC(CO)CO,inactive,inactive,,
CCCCCCCCCCCCCC[N+](C)(C)Cc1ccccc1,55.3 µM (active) and 26.6 µM (active) and 15.8 mM (active),22 µM (active) and 11.9 µM (active),,
CCCCCC1Nc2cc(C(F)(F)F)c(S(N)(=O)=O)cc2S(=O)(=O)N1 (stereo not drawn),inactive,inactive,,
c1ccc(CSCc2ccccc2)cc1,inactive,inactive,,
CCc1nn(C2CCCCC2)c2cc(C3(C#N)CCC(C(=O)O)CC3)ccc12 (stereo not drawn),inactive,inactive,,
CC(CCc1ccc(O)cc1)NCCc1ccc(O)c(O)c1 (stereo not drawn),inactive,inactive,,
Cc1ccccc1N=C(N)Nc1ccccc1C,inactive,inactive,,
Nc1ccc(O)c(N)c1,inactive,inactive,,
CC1(C)S[C@@H]2[C@H](NC(=O)Cc3ccccc3)C(=O)N2[C@H]1C(=O)O (tested in a mixture with another compound),inactive,inactive,,
C#Cc1cccc(Nc2ncnc3cc(OCCOC)c(OCCOC)cc23)c1,inactive,inactive,,
CCOC(=O)O[C@]1(C(=O)OCCl)CC[C@H]2[C@@H]3CCC4=CC(=O)C=C[C@]4(C)[C@H]3[C@@H](O)C[C@@]21C,inactive,inactive,,

Structure (SMILES),Potency [1],Potency [2],"viability change, negative = cytotoxic [1]","activity change, negative = cytotoxicity [2]"
COc1ccc(C(=O)c2ccccc2O)c(O)c1,inactive,inactive,,
CCOC(=O)[C@H](C)O,inactive,inactive,,
COc1ccc2sc(C(=O)Nc3nnn[nH]3)c(OC(C)C)c2c1,inactive,inactive,,
C=C[Si]1(C)O[Si](C)(C=C)O[Si](C)(C=C)O[Si](C)(C=C)O1 (stereo not drawn),inactive,inactive,,
NC(=O)Nc1nc2ccccc2[nH]1,inactive,inactive,,
c1ccc2c(c1)ccc1ccccc12,inactive,inactive,,
Cc1cc(SC2=C(O)C[C@@](CCc3ccc(N)cc3)(C(C)C)OC2=O)c(C(C)(C)C)cc1CO,inactive,inactive,,
O=C1c2ccccc2C(=O)c2c(O)ccc(O)c21,inactive,inactive,,
CC1=C(/C=C/C(C)=C\C=C\C(C)=C\C(=O)O)C(C)(C)CCC1,inactive,inactive,,
Cc1ccc(NC(N)=O)cc1,inactive,inactive,,
C=C(C)C(=O)OCCOC1CC2CC1C1C=CCC21 (stereo not drawn),inactive,inactive,,
CCCCCCCCCCCCCCCCCC[N+](C)(C)Cc1ccccc1,61.7 µM (active),55 µM (active),,
Cc1cccc(C)c1NC(=O)c1cc(S(N)(=O)=O)c(Cl)cc1O,inactive,inactive,,
C[C@]12CCC(=O)C=C1CC[C@@H]1[C@@H]2[C@@H](O)C[C@@]2(C)[C@H]1CC[C@]2(O)C(=O)COC(=O)CCC(=O)O,inactive,inactive,,
CCN(CC)c1ccc(C=O)cc1,inactive,inactive,,
O=C(O)Cc1ccc(OCCNC[C@H](O)c2ccccc2)cc1,inactive,inactive,,
CC(C)(C)NC[C@H](O)COc1nsnc1N1CCOCC1,inactive,inactive,,
CCOC(=O)C(Br)c1ccccc1 (stereo not drawn),inactive,inactive,,
CC/C=C(\C(=O)N[C@@H]1C(=O)N2C(C(=O)OCOC(=O)C(C)(C)C)=C(COC(N)=O)CS[C@H]12)c1csc(N)n1,inactive,inactive,,
Cc1cc(CCN2CCN(c3nsc4ccccc34)CC2)cc2c1NC(=O)CC2(C)C,68.6 µM (active),68.6 µM (active),,
O=c1c2ccccc2oc2ccccc12,inactive,inactive,,
C/C=C(\C)C(=O)OCCC(C)CCC=C(C)C (stereo not drawn),inactive,inactive,,
O=C(Nc1ccc([N+](=O)[O-])cc1)Nc1ccc([N+](=O)[O-])cc1,inactive,inactive,,
CN(C)CCCCCCN(C)C,inactive,inactive,,
CCOC(/C=C(\C)CCC=C(C)C)OCC,inactive,inactive,,
Cc1ccc(C)cc1,inactive,inactive,,
